From PubChem BioAssay
Only some compounds are listed: those with a hit (about 21% of all), similar ones and a draw of the others.
NS1 inh – qHTS Assay for Inhibitors of Influenza NS1 Protein Function. 270,000 tested, 0.4% active. Potency, µM (titrated, usually from 46.1 µM); calls by dose curve; further: actives are rising curves; nearly all actives have a fitted effect of over 50% in size
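OD600 was taken as the measure of yeast growth restored by compound in an NS1-expressing S. cerevisiae strain. Cells had been washed out of glucose medium and diluted 1:100 into galactose -URA medium, pH 6.0.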
Shiga toxin inh – A qHTS for Small Molecule Inhibitors of Shiga Toxin. inhibition, % at 38.7 µM. 290,000 tested, 9.2% active. AID 2315, 2010. Vero cells, Shiga toxin protein synthesis inhibition reporter; in the data active means inhibition mostly above about 28%, no sharp cut-off; inactive means mostly below about 43%
CHX counter – Cycloheximide Counterscreen for Small Molecule Inhibitors of Shiga Toxin. max response, %. AID 2314, 2010. cell reporter, cycloheximide protein synthesis inhibition counterscreen. 300,000 tested, 12% active; in the data active means max response mostly above about 13%, no sharp cut-off; inactive means mostly below about 14%; further: read at 38.3 µM for the half of the compounds with a filed dose
Pf growth 48h – Primary qHTS for delayed death inhibitors of the malarial parasite plastid, 48 hour incubation | P. falciparum luciferase growth in erythrocytes, 48 h | Potency, µM (titrated, usually from 28.7 µM), most hits filed as inhibitors | 310,000 tested, 5.9% active | AID 504832, 2011
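Growth was read as firefly luciferase luminescence after a 48 h, 37 C, 5% CO2 exposure of compounds to reporter-bearing P. falciparum cultures (0.1% parasitemia, 2% hematocrit final) in Albumax-supplemented RPMI 1640.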
Pf growth 96h – Primary qHTS for delayed death inhibitors of the malarial parasite plastid, 96 hour incubation. 320,000 tested, 6.9% active. Potency, µM (highest dose often 28.7 µM), most hits filed as inhibitors. P. falciparum luciferase reporter growth, 96 h
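P. falciparum expressing integrated firefly luciferase, in erythrocytes at 2% hematocrit, 0.05% parasitemia, incubated with compounds 96 h at 37 C, 5% CO2. Growth inhibition read as loss of luminescence; two-generation exposure targets delayed-death apicoplast inhibitors.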
Sm TGR inh – qHTS Assay for the Inhibitors of Schistosoma Mansoni Peroxiredoxins; Potency, µM (titrated, usually from 114 µM), hits mostly inhibitors; purified TGR, DTNB reduction, TNB absorbance 405 nm; Schistosoma mansoni thioredoxin glutathione reductase (TGR), Q962Y6; AID 485364, 2010; 360,000 tested, 3% active; further: nearly all actives have a fitted effect of over 60% in size
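TGR 20 nM + NADPH 100 uM (dispensed conc.), cpd preinc 15 min RT; start with NADPH (500 uM addition) then DTNB (15 mM addition). Kinetic TNB absorbance, 405 nm filter. Four-parameter Hill fit across titration.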
Each line names hits and unclear results; the compound was inactive in the other large screens. Unless noted, the call rests on the fitted dose curve; in most records, active means well fitted curve in the direction sought with a large enough effect; inconclusive means small, poorly fitted or top-dose-only effect, or another doubt; inactive means no such curve, though single readings can be large; an effect the other way counts as inactive or inconclusive.

Cc1nc(NC(=O)c2ccccc2)sc1-c1csc(Nc2cccc(Cl)c2)n1	Pf growth 48h 9.28µM, Pf growth 96h 2.62µM
C/C(=N\NC(=O)CC(C)C)c1ccc(Cl)c(Cl)c1	Pf growth 96h inconclusive
COC(=O)c1ccc(Nc2nnc(-c3ccc(C)c(S(=O)(=O)NCC4CCCO4)c3)c3ccccc23)cc1 (centres undefined)	Pf growth 48h 7.4µM, Pf growth 96h inconclusive
O=C(c1cc(-c2cccc(O)c2)on1)N1CCCCCC1	Shiga toxin inh 112, CHX counter 37
CN1C(=O)/C(=C/C=C2/CCCN2C)N(C)C1=S	Pf growth 96h 1.5µM
Cc1cc(C)nc(N2CCCC(C(=O)Nc3nc4ccc(S(C)(=O)=O)cc4s3)C2)n1 (centres undefined)	Pf growth 48h 7.4µM (no result: Pf growth 96h)
CC(=O)C(Cc1ccccc1)NC(=O)CN1c2cccc3cccc(c23)S1(=O)=O (centres undefined)	Pf growth 48h inconclusive, Pf growth 96h inconclusive (no result: NS1 inh, Shiga toxin inh, CHX counter)
Cc1ccc2cc(NC(=O)c3ccccc3C)ccc2n1	Shiga toxin inh 81.3, CHX counter 33.7
Cc1cc(C)c(C(=O)Cn2nc(C(=O)O)c3ccccc3c2=O)cc1C	none
O=C(O)C1CCN(C(=O)CSc2nc3ccccc3c(=O)n2-c2ccc(Cl)cc2)CC1	none
COc1cccc(C(C)NC(=O)C2CCCC2)c1 (centres undefined)	Pf growth 96h inconclusive
COc1ccc(C2CC(=O)c3cc(-c4nc(-c5cccc([N+](=O)[O-])c5)cs4)c(=O)n(-c4ccc(C)c(C)c4)c3C2)cc1 (centres undefined)	none (no result: NS1 inh, Shiga toxin inh, CHX counter, Pf growth 48h, Pf growth 96h)
CC(=O)C1=C(C)NC(SCC(N)=O)=C(C#N)C1CC(C)C (centres undefined)	Sm TGR inh inconclusive (no result: NS1 inh)
COc1cc(CNCc2ccccn2)ccc1OCc1ccc(Cl)c(Cl)c1	Shiga toxin inh 64, CHX counter 20 (no result: NS1 inh)
COc1ccc(NC(=O)c2cc3ccccc3cc2OC)cc1OC	CHX counter 15, Pf growth 96h inconclusive
O=c1[nH]c(SCc2n[nH]c(=S)n2-c2ccccc2)nc2sc3c(c12)CCC3	none (no result: Pf growth 48h)
O=C(NCCC1CCCC1)c1cccs1	Shiga toxin inh 45, CHX counter 40
CC(C)C[C@@H](C(=O)O)N(Cc1cccc(CN([C@@H](CC(C)C)C(=O)O)S(C)(=O)=O)c1)S(C)(=O)=O	none
CCC(=O)N1CCc2cc(OC)c(OC)cc2C1COc1ccccc1OC (centres undefined)	Pf growth 48h inconclusive (no result: NS1 inh)
CC(C)Oc1ccc(C(=O)Nc2ccc(C(F)(F)F)n(C)c2=O)cc1	none
CC(=O)/C(CN1CCCCC1)=N\O	none (no result: Pf growth 96h)
Cc1ccc2cn[nH]c2c1NC(N)=S	Shiga toxin inh 48, Pf growth 96h inconclusive (no result: NS1 inh)
COc1ccc(CCNC(=O)CCc2cn(Cc3ccc(C)cc3)c3ccccc23)cc1OC	none (no result: NS1 inh, Shiga toxin inh, CHX counter, Pf growth 48h, Pf growth 96h)
Cc1ccc(NC(=O)C(=O)NCC2CCCO2)cc1 (centres undefined)	Shiga toxin inh 101, CHX counter 58, Pf growth 96h inconclusive
Cc1ccc2nc(Cl)c(/C=N/Nc3ccc(C(=O)O)cc3)cc2c1	CHX counter 32.2
O=c1c(Cl)c(O)c2cccc3c4ccccc4n1c23	none
NC(=O)c1ccccc1NC(=O)/C=C/c1ccc(Cl)cc1	Shiga toxin inh 90, CHX counter 48
CC1(C)CCc2cc(S(=O)(=O)N3CCN(S(=O)(=O)c4c(F)cccc4F)CC3)ccc2O1	none (no result: NS1 inh, Pf growth 48h, Pf growth 96h, Sm TGR inh)
CC(C)c1ccc(/C=c2\sc3nc(-c4ccncc4)nn3c2=O)cc1	Pf growth 96h 4.1µM
O=C(Nc1cccc(Cl)c1)Nc1nnc(CC2=CCCCC2)s1	Pf growth 48h 15µM, Pf growth 96h inconclusive
O=C1CCN(Cc2nnnn2CC2CCCO2)c2ccccc2N1 (centres undefined)	Pf growth 96h 15µM
Cc1cc(NC(=O)CSc2nc3c([nH]c4ccccc43)c(=O)n2-c2cccc(Cl)c2)no1	none (no result: NS1 inh, Shiga toxin inh, CHX counter, Pf growth 48h, Pf growth 96h)
OCCNc1nc(C2CC2)nc2c1nnn2Cc1ccccc1Cl	Pf growth 96h inconclusive
CCOC(=O)c1c(-c2ccccc2)csc1NC(=O)c1nn(CC)cc1Br	Pf growth 48h 13µM (no result: Pf growth 96h)
CC(=O)c1sc(NC(=O)c2cc(-c3ccccc3)nn2-c2ccccc2)nc1C	none
